PubChem BioAssay (NCI)
The panel holds about 83,000 compounds, 20% with a hit somewhere; the sample as a whole holds those more often.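 Compound tested at a single concentration for 48 hours in 96-well plates; a percent growth value below 10 was scored as active.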 The source made the active and inactive calls.

Key:
Test in all cases: NCI-60 one-dose screen, 48 h (100 = growth as untreated, 0 = no growth, -100 = all killed)
Details in all cases: 10 µM unless noted
[1] = system: MOLT-4 leukemia
[2] = system: SR leukemia
[3] = system: RPMI-8226 leukemia
[4] = system: OVCAR-8 ovarian
[5] = system: OVCAR-5 ovarian
[6] = system: OVCAR-4 ovarian
[7] = system: SK-OV-3 ovarian
[8] = system: IGROV1 ovarian
[9] = system: OVCAR-3 ovarian
[10] = system: HS 578T breast
[11] = system: NCI/ADR-RES ovarian
[12] = system: T-47D breast
[13] = system: BT-549 breast
[14] = system: MDA-MB-435 melanoma
[15] = system: SW-620 colon
[16] = system: MCF7 breast
[17] = system: HCT-116 colon
[18] = system: HCC-2998 colon
[19] = system: KM12 colon

Measured: growth

C=C(C)[C@@]12OC3(/C=C/C=C/CCCCC)O[C@@H]1[C@@H]1[C@@H]4O[C@]4(CO)[C@@H](O)[C@]4(O)C(=O)C(C)=C[C@H]4[C@@]1(O3)[C@H](C)[C@H]2OC(=O)c1ccccc1
inactive: [1] 31.2% | [2] 67.2% | [3] 66.4% | [4] 82.6% | [5] 107% | [6] 72.2% | [7] 102% | [8] 52.3% | [9] 61.6% | [11] 69.4% | [12] 81.7% | [13] 83% | [14] 40.5% | [15] 58.9% | [16] 38.7% | [17] 49.7%
active: [10] 4% | [18] -3.12% | [19] 9.5%

CC(=O)OC1C(OC/C2=C/C3[C@@H](C(C)C)CC=C(C)[C@@H]3CC(OC(=O)/C=C/c3cn(C)cn3)[C@]3(C)C=C[C@@]2(O)O3)OCC(O)C1O (stereo not given in full)
active: [3] 4.84% | [13] -14.3% | [14] -52.3% | [17] 4.11% | [18] -44.1%
inactive: [1] 35.8% | [2] 24.8% | [4] 32.7% | [5] 49.4% | [6] 43% | [7] 11.9% | [8] 33.6% | [9] 15.3% | [10] 21.8% | [11] 80.8% | [12] 23% | [15] 35.8% | [16] 13.5% | [19] 14.1%

Cc1c(O)c(CN(CCCl)CCCl)cc(CN(CCCl)CCCl)c1O
active: [2] 4.03%
inactive: [1] 75.2% | [3] 86.8% | [4] 90.4% | [5] 97.9% | [6] 83.9% | [7] 102% | [8] 87.4% | [9] 101% | [10] 86.3% | [11] 103% | [12] 79.3% | [13] 99.1% | [14] 96.8% | [15] 67.9% | [16] 67.5% | [17] 84% | [18] 90.6% | [19] 103%

COP(=S)(N1CC1)N1CC1
inactive: [1] 101% | [2] 89.9% | [3] 104% | [4] 135% | [5] 95.9% | [6] 111% | [7] 110% | [8] 106% | [9] 113% | [10] 121% | [11] 103% | [12] 94.8% | [13] 118% | [14] 105% | [15] 103% | [16] 102% | [17] 109% | [18] 105% | [19] 116%

CC[C@H](C)[C@H](NC(=O)[C@H]1CCCCN1C)C(=O)N(C)[C@H](CCc1nc(C(=O)N[C@@H](Cc2ccccc2)C[C@H](C)C(=O)OC)cs1)C(C)C
active: [7] 8.81% | [9] -18.6% | [13] -8.87% | [14] -39.4% | [17] 1.83%
inactive: [1] 15% | [2] 13.2% | [3] 15.5% | [4] 23.2% | [5] 49.3% | [6] 43.6% | [8] 26.8% | [10] 39.2% | [11] 29.2% | [12] 59.3% | [15] 28% | [16] 20.5% | [18] 20.7% | [19] 15.8%

COc1ccc(C(=O)c2cc(OC)c(OC)c(OC)c2)cc1OC(C)=O
inactive: [1] 13.9% | [2] 11.9% | [3] 20.4% | [4] 15.6% | [5] 57.9% | [6] 57.7% | [7] 24.2% | [8] 25.6% | [10] 44.3% | [12] 55.2% | [15] 25.1% | [16] 15.7% | [18] 25.5% | [19] 11.2%
active: [9] 5.13% | [11] 7.97% | [13] 8.56% | [14] -16.3% | [17] 6.24%

Clc1ccc(N2COOC3(OOC2)C2CC4CC(C2)CC3C4)cc1
active: [8] -52.9% | [9] 4.41% | [11] -13.3%
inactive: [1] 56.9% | [2] 11.2% | [3] 35.6% | [4] 46.6% | [5] 70.4% | [6] 87.1% | [7] 92.9% | [10] 75.9% | [12] 49.1% | [13] 68.7% | [14] 53.1% | [15] 75.3% | [16] 71.7% | [17] 50.4% | [18] 102% | [19] 36%

CCOc1ccccc1C(=O)OCC(Cl)(Cl)Cl
inactive: [1] 105% | [2] 93.9% | [3] 107% | [4] 102% | [5] 109% | [6] 111% | [7] 106% | [8] 106% | [9] 109% | [10] 97.9% | [11] 108% | [12] 90.6% | [13] 106% | [14] 107% | [15] 110% | [16] 99.4% | [17] 105% | [18] 101% | [19] 101%

CN[C@@]1(c2ccccc2Cl)CCCC[C@@H]1NCC1CCCO1 (stereo not given in full)
inactive: [1] 111% | [2] 95.2% | [3] 104% | [4] 102% | [5] 97.4% | [6] 93.8% | [7] 111% | [8] 102% | [9] 116% | [10] 96.3% | [11] 101% | [12] 93% | [13] 102% | [14] 102% | [15] 102% | [16] 98.6% | [17] 105% | [18] 101% | [19] 108%

CC[C@H](C)[C@H](NC(=O)C12CC(NC(C)=O)(C1)C2)C(=O)N(C)[C@H](C[C@@H](OC(C)=O)c1nc(C(=O)N[C@@H](Cc2ccccc2)C[C@H](C)C(=O)OC)cs1)C(C)C
inactive: [1] 21.4% | [2] 20.8% | [4] 17.2% | [5] 44% | [6] 43.3% | [7] 27% | [8] 35.4% | [10] 15.8% | [11] 80.5% | [12] 50.1% | [15] 23.7% | [16] 15.7% | [18] 24.8% | [19] 12.5%
active: [3] 6.56% | [9] -42.3% | [13] 4.76% | [14] -59% | [17] 3.73%

ClC1=C(Cl)C(Cl)(C2(Cl)C(Cl)=C(Cl)C(Cl)=C2Cl)C(Cl)=C1Cl
active: [1] -36.7% | [2] -25.3% | [3] -37.8% | [4] 0.392% | [6] -30.2% | [8] -33.3% | [9] -77.4% | [11] 4.66% | [12] -45.4% | [13] -12.3% | [14] -50.9% | [15] -52.8% | [16] -40.9% | [17] -73.4%
inactive: [5] 16.1% | [7] 87.1% | [10] 53.3% | [19] 84.5%

CC(=O)OC1CCC2C3CCC4=C/C(=N/OC(=O)c5ccc(N(CCCl)CCCl)cc5)CCC4(C)C3CC(C)C12 (stereo not given)
active: [2] -7.87% | [8] -59.1% | [11] -13.2%
inactive: [1] 57.7% | [3] 70.8% | [4] 54.5% | [5] 101% | [6] 72% | [7] 114% | [9] 59.7% | [10] 26.3% | [12] 43.8% | [13] 110% | [14] 78.3% | [15] 83.4% | [16] 99.3% | [17] 54.6% | [19] 73.6%

O=C1C2C(C(=O)[N]1[Hg][c]1cccs1)C1(Cl)C(Cl)=C(Cl)C2(Cl)C1(Cl)Cl (stereo not given)
active: [1] 3.08% | [2] 1.72% | [3] -11.4% | [8] 0.499% | [9] -91.1% | [12] -78.5% | [13] -1.18% | [14] 7.41% | [15] -40.4% | [16] -13.1% | [17] -31.9%
inactive: [4] 11.9% | [5] 13.7% | [6] 37.3% | [7] 102% | [10] 42% | [11] 21% | [19] 87.3%

O=C(Nc1ccc([N+](=O)[O-])cc1)C(Cl)(Cl)Cl
inactive: [1] 107% | [2] 94.1% | [3] 106% | [4] 100% | [5] 95.6% | [6] 103% | [7] 115% | [8] 93.5% | [9] 117% | [10] 99.8% | [11] 99.6% | [12] 80.7% | [13] 91.6% | [14] 104% | [15] 105% | [16] 85.9% | [17] 91.1% | [19] 97.1%

O=C(O)c1c(Cl)n(Cc2ccc(O)cc2)c2ccc(O)cc12
inactive: [1] 109% | [2] 106% | [3] 70.9% | [4] 103% | [5] 92.4% | [6] 104% | [7] 115% | [8] 63.4% | [9] 93.9% | [10] 102% | [11] 118% | [12] 118% | [13] 99.4% | [14] 87% | [15] 101% | [16] 101% | [17] 95% | [19] 107%
